# Screening data: PubChem, several laboratories
# Sampled rows, rich in hits. Any-hit rate of the full collection: about 1.9%.
# ATG4B inhibitor: ATG4B protease inhibitors, primary screen, biochemical, fluorescence, uHTS. Cysteine protease ATG4B (Homo sapiens), Q9Y4P1. 0.51% of 340,000 active. inhibition, % at 8.33 µM. ATG4B cleavage of LC3-PLA2, NBD-HPC fluorescence, 1 h; in the data active = inhibition above about 40%
# Target sequence (Q9Y4P1 whole entry, looked up): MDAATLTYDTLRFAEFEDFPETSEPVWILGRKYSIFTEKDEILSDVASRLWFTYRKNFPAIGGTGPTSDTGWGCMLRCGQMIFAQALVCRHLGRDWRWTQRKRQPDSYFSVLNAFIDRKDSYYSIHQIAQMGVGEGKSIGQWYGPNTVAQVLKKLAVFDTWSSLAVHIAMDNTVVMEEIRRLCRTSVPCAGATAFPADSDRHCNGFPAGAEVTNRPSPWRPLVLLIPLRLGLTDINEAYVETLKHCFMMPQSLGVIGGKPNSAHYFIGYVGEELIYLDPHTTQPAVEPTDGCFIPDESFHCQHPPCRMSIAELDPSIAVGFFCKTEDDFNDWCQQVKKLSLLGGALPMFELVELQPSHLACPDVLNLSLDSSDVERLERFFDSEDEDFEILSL
# DSG3 Ab inh: inhibitors of pemphigus antibody binding to DSG3, primary screen, biochemical, bead-based, flow cytometry, scFv-GFP; DSG3-coupled beads, scFv-anti-DSG3-GFP binding; active compounds read low; 0.48% of 310,000 active; binding (percent of control), % at 10 µM; Desmoglein-3 (Homo sapiens), P32926;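 active = binding more than 3 SD below its plate's average and above zero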;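 also: hits lower antibody fragment binding to DSG3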
# N-glyco inh: increase of ERlucT glycosylation luciferase signal, primary screen, N-linked glycosylation inhibitor project, D54 ERlucT cells, luminescence, set 2; D54 ERlucT glycosylation luciferase reporter, 24 h; percent of 100 nM tunicamycin response; reporter increase, % at 12.5 µM; 0.23% of 360,000 active;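 active = mean luciferase reporter signal, scaled so untreated is 0 and the glycosylation-blocking control 100, at or above a set limit in every replicate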;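 also: luciferase carries N-glycosylation sites so blocking glycosylation raises the light; 0% = median of neutral control wells and 100% = median of 100 nM tunicamycin wells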
# Vif imaging: HIV Vif self-association inhibitors, primary screen, imaging, HEK293T, single point; AID 602346, 2012; 0.35% of 340,000 active; inhibition, % at 7.49 µM; HEK293T cells, Vif self-association by quenched fluorescence, 24 h; in the data active = inhibition above about 50%, passing the limit was not always enough
# CaV13 ICDI inh: Primary screen for inhibitors of IQ motif and Ca2+-dependent inactivation inhibitor domain binding in CACNA1D, Förster resonance energy transfer in living cells, … | HEK cells, CFP/YFP FRET ICDI-IQ, plate reader, 10 min; percent FRET-ratio fall versus neutral wells | inhibition, % at 12.3 µM | 0.098% of 340,000 active;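 active = mean replicate inhibition of at least 30% and at least 1% of replicates passing that level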;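 also: 0% = median of the neutral control wells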
# NSD2 inh: NSD2 histone methyltransferase inhibitors, primary screen, biochemical, AlphaScreen, single concentration, set 2 | inhibition, % at 12.5 µM | NSD2 peptide methylation, 120 min | 0.54% of 310,000 active
# ATG4B confirm: ATG4B protease inhibitors, retest, confirmation, biochemical, fluorescence, single concentration. shares compounds with ATG4B inhibitor. ATG4B protease fluorescent substrate cleavage assay. inhibition, % at 8.33 µM. 92% of 320 active; in the data active = inhibition above about 39%
# PLA2 counter: PLA2 enzyme inhibition, counter-screen for ATG4B inhibitor project, biochemical, single concentration, uHTS hits; 66% of 1,600 active; inhibition, % at 8.33 µM; shares compounds with ATG4B inhibitor; purified PLA2, NBD-C6-HPC fluorescence, 45 min
# Target sequence (P04054 whole entry, looked up): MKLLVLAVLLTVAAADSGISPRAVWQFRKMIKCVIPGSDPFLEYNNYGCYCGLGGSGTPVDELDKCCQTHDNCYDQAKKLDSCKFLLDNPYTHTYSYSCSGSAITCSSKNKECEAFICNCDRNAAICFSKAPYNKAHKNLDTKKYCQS
# Alpha artifact: AlphaScreen signal interference with preloaded methylated product, dose response, artefact control for NSD2 inhibitor project, biochemical, cherry-picked samples; AlphaScreen artifact counterscreen, preloaded methylated H4 peptide; AID 1053174, 2014; AC35, µM (doses to about 10 µM), for inactives: top-dose activity change, negative = signal loss; 9.4% of 1,500 active; shares compounds with NSD2 inh; call rule not given here
# The depositor's hits bear a star; ? = inconclusive; . = no result shown. Rule as the data show it, unless noted: active = inhibition above about 50%; inactive = the rest.
SMILES,ATG4B inhibitor,DSG3 Ab inh,N-glyco inh,Vif imaging,CaV13 ICDI inh,NSD2 inh,PLA2 counter,Alpha artifact,others
N=C1/C(=C/c2coc3ccccc3c2=O)C(=O)N=C2SC(c3ccco3)=NN12,45*,110,6,1,.,84*,17,-3%,
CC1=CN2C(=N)/C(=C/c3ccc(Sc4ccc(C)cc4)o3)C(=O)N=C2S1,43*,99,-1,-1,-4,10,56*,.,
Cc1ccc(-n2cccc2/C=C2/C(=N)N3C(=NC2=O)SN=C3S(C)(=O)=O)cc1Cl,65*,110,1,-1,-3,127*,52*,-9%,
O=C1C(=C(I)I)c2ccccc2-c2ccccc21,61*,.,-5,1,-6,131*,-11,-16%,ATG4B confirm=57*
O=C1CCCC2=C1C1(CCCC1)N=C(Nc1nc3ccccc3o1)N2,.,.,14,.,-6,0,.,.,
CCOc1ccc2nc3cc(N=Nc4ccc(N)nc4N)ccc3c(N)c2c1,54*,117,-11,11,.,59*,69*,-12%,
O=C1N/C(=N\N=C\c2cccs2)SC1Cc1ccc(Cl)cc1 (stereo not drawn),43*,105,1,5,-3,-2,-1,.,
S=c1[nH]nc(C2CCCCC2)n1/N=C/c1ccc(Br)cc1,-1,105,-2,4,-4,-3,.,.,
COc1cccc(-c2cnc(C(O)c3c(C)ccc4ccccc34)[nH]2)c1 (stereo not drawn),.,.,0,-3,-4,1,.,.,
Cc1ccccc1N=C1NC(=O)/C(=C/c2cccn2-c2cccc(C(=O)O)c2)S1,43*,105,.,.,-6,80*,5,-11%,ATG4B confirm=59*
COc1nc(-c2ccccc2)c2cc(Br)ccc2n1,-4,.,-2,-11,-3,-3,.,.,
CCC(C)NC(=O)c1ccc(NC(=O)CC2SC(N3CCCC3)=NC2=O)cc1 (stereo not drawn),-5,108,5,-21,-5,-1,.,.,
O=C(O)c1c2c(nc3ccccc13)/C(=C/c1ccc(OC(F)F)cc1)CCC2,-2,115,0,-9,-5,-2,.,.,
C=CCN1C(=O)/C(=C2/Sc3ccccc3N2CCCS(=O)(=O)O)SC1=S,27,100,1,1,.,6,.,.,
Cc1ccc(/C(=N/Nc2nc3ccccc3s2)C2=C(O)c3ccccc3C2=O)cc1,45*,95,0,3,-4,-3,65*,.,
Cc1cccc(-n2nc(C)c3c(C(=O)O)cc(-c4cccs4)nc32)c1,2,99,0,-1,-5,0,.,.,
CC(/C=C1\SC(=S)N(NS(=O)(=O)c2ccccc2)C1=O)=C\c1ccccc1,49*,90,1,-6,-4,55*,47,-10%,ATG4B confirm=59*
COCc1ccc(C(=O)N2CCCC(Nc3ccc(C(C)C)cc3)C2)o1 (stereo not drawn),53*,111,-1,3,.,5,59*,.,
O=C(CSc1nnc(Cc2ccccc2)o1)NC1CCCCC1,0,.,0,10,-8,-2,.,.,
C=CCn1c(SCC(=O)Nc2ccc3c(c2)CCC3)nnc1-c1cccs1,67*,76,-2,-18,-5,-3,52*,.,
Cc1nc2nc(-c3ccco3)[nH]n2c(=O)c1Cc1ccccc1,2,103,1,?,-2,0,.,.,
C=CCOC(=O)c1cn(CC)c2nc(C)ccc2c1=O,4,107,2,-5,9,0,.,.,
Cn1c(-c2c(N)n(CCc3ccccc3)c3nc4ccccc4nc23)nc2ccccc21,14,105,-1,0,9,-12,.,.,
O=C(CCNC(=O)c1ccccc1Cl)Nc1ccncc1,4,95,0,-3,-3,-4,.,.,
COc1ccc(/C=N/Nc2nnc(C)n2N)cc1OC(C)=O,-2,105,7,-6,.,-3,.,.,
SMILES,ATG4B inhibitor,DSG3 Ab inh,N-glyco inh,Vif imaging,CaV13 ICDI inh,NSD2 inh,PLA2 counter,Alpha artifact,others
O=c1sc2ccccc2c(N2CCCCC2)c1[N+](=O)[O-],-3,122,4,-3,-3,-2,.,.,
CCCCn1c(NC(=O)c2ccccc2)c(C#N)c2nc3ccccc3nc21,55*,90,3,52*,2,162*,60*,3%,
COc1ccc(C(=O)Nc2cccc(/C=C(\CCC(=O)O)c3nc4ccccc4s3)c2)cc1,59*,97,1,-3,-8,.,74*,.,
Cc1ccc(NC(=O)c2cc(NC(=O)CCC(=O)O)ccc2N2CCCCC2)cc1,46*,126,3,-3,-10,5,49,.,
COc1ccc(NC(=O)CC(C)c2ccccc2)c([N+](=O)[O-])c1 (stereo not drawn),42*,.,0,-1,-14,10,1,.,
Cc1cc(C)c(Nc2cc(S(=O)(=O)O)c(N)c3c2C(=O)c2ccccc2C3=O)c(C)c1,49*,91,-6,2,-5,145*,72*,6.2µM*,
CC(/C=C1\SC(=S)N(NS(=O)(=O)c2ccc(C)cc2)C1=O)=C\c1ccccc1,62*,104,0,0,-4,73*,72*,-11%,
O=C(O)c1cc(-c2ccco2)nn1-c1ccc(Cl)cc1,43*,101,0,-4,1,60*,17,-5%,
CN1CCN(c2cc(=O)n(Cc3ccc(F)cc3)c(=O)[nH]2)CC1,4,97,2,.,-3,.,.,.,
CC(=O)Nc1ccc(-c2ccnc3c2CC(C)(C(=O)NCCC(F)(F)F)O3)cc1 (stereo not drawn),.,.,3,-5,-5,1,.,.,
Cc1c(Cl)cccc1NC(=S)NCc1ccc(F)cc1,58*,116,-3,0,-4,-2,69*,.,
CCOC(=O)CSC1=N/C(=C\c2cccnc2)C(=O)N1c1ccc(OC)cc1,-7,100,0,-8,-2,-2,.,.,
